Data taken from PubChem BioAssay (NCI).
Compounds without any hit were thinned out: in the full panel of roughly 79,000, 15% have a hit. Activity calls are given as the source filed them. Rule as the data show it: active = growth inhibition above about 70%; inactive = the rest.

Columns and labels:
[1] = NCI Yeast Anticancer Drug Screen. Data for the rad52 strain (AID 147);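 also: 0% = growth of vehicle-treated control cultures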; conditions: S. cerevisiae rad52 mutant growth inhibition, hits give high values
How it was run: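 Read-out: growth inhibition versus vehicle-treated controls. Cells were a DNA repair-deficient yeast strain treated with compounds.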

[2] = NCI Yeast Anticancer Drug Screen. Data for the wt1 strain (AID 149);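 also: 0% = growth of vehicle-treated wt1 cultures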; conditions: S. cerevisiae wt1 strain (SPY 50644) growth inhibition, hits give high values
How it was run: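 Growth inhibition read against vehicle controls after compound exposure of the wt1 yeast strain.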

[3] = NCI Yeast Anticancer Drug Screen. Data for the rad50EPP+ strain (AID 151);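 also: 0% = growth of vehicle-treated control cultures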; conditions: S. cerevisiae rad50 mutant strain, hits give high values
How it was run: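 Growth inhibition read against vehicle controls in rad50EPP+ yeast, a strain altered in DNA damage repair, after compound exposure.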

[4] = NCI Yeast Anticancer Drug Screen. Data for the mgt1 strain (AID 153); conditions: S. cerevisiae mgt1 mutant growth inhibition, hits give high values
How it was run: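 mgt1 yeast grown with test compound; read-out is growth inhibition versus vehicle-treated cultures.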

[5] = NCI Yeast Anticancer Drug Screen. Data for the rad50 strain (AID 155);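 also: 0% = growth of vehicle-only cultures of the same strain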; conditions: S. cerevisiae rad50 strain growth inhibition, hits give high values
How it was run: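 Readout: growth inhibition relative to vehicle-treated cultures. Compound exposure was carried out in a genetically defined yeast strain deficient in DNA damage repair.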

[6] = NCI Yeast Anticancer Drug Screen. Data for the mec2-1 strain (AID 157); conditions: S. cerevisiae mec2-1 strain, hits give high values
How it was run: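 Yeast mec2-1 mutant treated with compound. Readout: growth inhibition vs vehicle controls.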

[7] = NCI Yeast Anticancer Drug Screen. Data for the rad14 strain (AID 159);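 also: 0% = growth of vehicle-treated control cultures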; conditions: S. cerevisiae rad14 strain growth inhibition, hits give high values
How it was run: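 Growth inhibition vs vehicle controls; genetically altered yeast strain (DNA damage repair defect) treated with test compounds.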

[8] = NCI Yeast Anticancer Drug Screen. Data for the sgs1 mgt1 strain (AID 161);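 also: 0% = growth of cultures given vehicle only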; conditions: S. cerevisiae sgs1 mgt1 strain, hits give high values
How it was run: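 Read-out: growth inhibition vs vehicle controls. Cells: mutant yeast strain deficient in DNA damage repair.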

[9] = NCI Yeast Anticancer Drug Screen. Data for the CLN2oe strain (AID 163);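 also: 0% = growth of vehicle-only control cultures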; conditions: S. cerevisiae CLN2oe strain, hits give high values
How it was run: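 Read-out: yeast growth inhibition, expressed relative to vehicle-only controls. The strain bears an engineered cell-cycle alteration.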

[10] = NCI Yeast Anticancer Drug Screen. Data for the cln2 rad14 strain (AID 165);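 also: 0% = growth equal to vehicle treated cultures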; conditions: S. cerevisiae cln2 rad14 strain, hits give high values
How it was run: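 cln2 rad14 yeast strain; compound exposure; growth inhibition read vs vehicle controls.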

[11] = NCI Yeast Anticancer Drug Screen. Data for the bub3 strain (AID 167); conditions: S. cerevisiae bub3 mutant strain, hits give high values
How it was run: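 Readout: yeast growth inhibition, expressed relative to vehicle-only wells. The test organism is a mutant strain from a panel with lesions in DNA repair or checkpoint genes.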

[12] = NCI Yeast Anticancer Drug Screen. Data for the wt2 strain (AID 169);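 also: 0% = growth of vehicle-treated yeast cultures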; conditions: S. cerevisiae wt2 strain growth inhibition, hits give high values
How it was run: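 Read-out: growth inhibition versus vehicle-treated control cultures after compound exposure of the yeast strain.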

[13] = NCI Yeast Anticancer Drug Screen. Data for the mlh1 strain (AID 171);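 also: 0% = growth of vehicle-treated control cultures of the same strain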; conditions: S. cerevisiae mlh1 strain growth inhibition, hits give high values
How it was run: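 Read-out: growth inhibition versus vehicle controls. Strain: engineered yeast with a defined DNA repair or cell cycle defect, compound-treated.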

[14] = NCI Yeast Anticancer Drug Screen. Data for the sgs1 strain (AID 173);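 also: 0% = growth of vehicle-only control cultures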; conditions: S. cerevisiae sgs1 mutant, hits give high values
How it was run: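 Read-out: yeast growth inhibition relative to vehicle controls, following compound exposure of a strain with a defined DNA repair/cell cycle alteration.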

[15] = NCI Yeast Anticancer Drug Screen. Data for the mlh1 rad18 strain (AID 175); conditions: S. cerevisiae mlh1 rad18 strain growth inhibition, hits give high values
How it was run: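 Yeast w/ defined DNA-repair lesions; compound exposure; growth vs vehicle controls → % inhibition.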

[16] = NCI Yeast Anticancer Drug Screen. Data for the rad18 strain (AID 177); conditions: S. cerevisiae rad18 mutant growth inhibition, hits give high values
How it was run: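 Readout: growth inhibition vs vehicle controls. Cells: genetically altered yeast strain, DNA repair defect.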

[17] = at 5.0 µM (retest, dose inferred, filed as 0.5)
[18] = at 50.0 µM (retest, dose inferred, filed as 5.0)

Measured: growth inhibition

Cc1cccc2c(C(O)CBr)cc(-c3ccc(Cl)cc3)nc12 (stereo not drawn)
active: [1]; at 11.0 µM 98% | [1]; at 33.0 µM 96% | [1]; at 100.0 µM 87% | [2]; at 11.0 µM 98% | [2]; at 33.0 µM 97% | [2]; at 100.0 µM 91% | [4]; at 11.0 µM 98% | [4]; at 33.0 µM 97% | [4]; at 100.0 µM 92% | [5]; at 11.0 µM 98% | [5]; at 33.0 µM 96% | [5]; [18] 93% | [5]; at 50.0 µM 93.8% | [5]; at 100.0 µM 88% | [6]; at 11.0 µM 99% | [6]; at 33.0 µM 97% | [6]; [18] 96% | [6]; at 50.0 µM 96.1% | [7]; at 11.0 µM 99% | [7]; at 33.0 µM 97% | [7]; at 100.0 µM 88% | [8]; [18] 95% | [8]; at 50.0 µM 95.7% | [9]; at 11.0 µM 98% | [9]; at 33.0 µM 96% | [10]; [18] 95% | [10]; at 50.0 µM 92.8% | [11]; at 11.0 µM 98% | [11]; at 33.0 µM 96% | [11]; [18] 96% | [11]; at 50.0 µM 92.5% | [12]; at 11.0 µM 98% | [12]; at 33.0 µM 96% | [12]; at 100.0 µM 88% | [13]; at 11.0 µM 98% | [13]; at 33.0 µM 95% | [14]; at 11.0 µM 98% | [14]; at 33.0 µM 96% | [14]; at 100.0 µM 90% | [15]; [18] 95% | [15]; at 50.0 µM 95.3% | [16]; at 11.0 µM 98% | [16]; at 33.0 µM 95% | [16]; at 100.0 µM 88%
inactive: [1]; at 1.2 µM 0% | [1]; at 3.7 µM 20% | [2]; at 1.2 µM -3% | [2]; at 3.7 µM -5% | [3]; at 1.2 µM 1% | [3]; at 3.7 µM 10% | [3]; at 11.0 µM 32% | [3]; at 33.0 µM 40% | [3]; at 100.0 µM 54% | [4]; at 1.2 µM -2% | [4]; at 3.7 µM -1% | [5]; at 1.2 µM 0% | [5]; at 3.7 µM 11% | [5]; [17] 3% | [6]; at 1.2 µM 0% | [6]; at 3.7 µM 4% | [6]; [17] 1% | [6]; at 100.0 µM 51% | [7]; at 1.2 µM -4% | [7]; at 3.7 µM 3% | [8]; [17] 3% | [9]; at 1.2 µM -2% | [9]; at 3.7 µM -3% | [9]; at 100.0 µM 51% | [10]; [17] -10% | [11]; at 1.2 µM 0% | [11]; at 3.7 µM 8% | [11]; [17] -1% | [11]; at 100.0 µM 45% | [12]; at 1.2 µM -4% | [12]; at 3.7 µM -6% | [13]; at 1.2 µM -5% | [13]; at 3.7 µM 1% | [13]; at 100.0 µM 48% | [14]; at 1.2 µM -2% | [14]; at 3.7 µM 7% | [15]; [17] 1% | [16]; at 1.2 µM -3% | [16]; at 3.7 µM 17%

Cc1nc(-[n+]2nc(-c3ccncc3)nn2-c2ccccc2)sc1C
inactive: [1]; at 1.2 µM -2% | [1]; at 3.7 µM -2% | [1]; at 11.0 µM 0% | [1]; at 33.0 µM 38% | [1]; at 100.0 µM 5% | [2]; at 1.2 µM -1% | [2]; at 3.7 µM -2% | [2]; at 11.0 µM -14% | [2]; at 33.0 µM 9% | [2]; at 100.0 µM -11% | [3]; at 1.2 µM 3% | [3]; at 3.7 µM 16% | [3]; at 11.0 µM 41% | [3]; at 33.0 µM 44% | [3]; at 100.0 µM 36% | [4]; at 1.2 µM -4% | [4]; at 3.7 µM -5% | [4]; at 11.0 µM 8% | [4]; at 33.0 µM 54% | [5]; at 1.2 µM -3% | [5]; at 3.7 µM -46% | [5]; [17] 1% | [5]; at 11.0 µM 3% | [5]; at 33.0 µM 48% | [5]; [18] 21% | [5]; at 50.0 µM 66.2% | [5]; at 100.0 µM 58% | [6]; at 1.2 µM -1% | [6]; at 3.7 µM -2% | [6]; [17] 0% | [6]; at 11.0 µM -3% | [6]; at 33.0 µM 33% | [6]; [18] -28% | [6]; at 100.0 µM 39% | [7]; at 1.2 µM -2% | [7]; at 3.7 µM -3% | [7]; at 11.0 µM -7% | [7]; at 33.0 µM 8% | [7]; at 100.0 µM 1% | [8]; [17] 7% | [9]; at 1.2 µM -4% | [9]; at 3.7 µM -3% | [9]; at 11.0 µM -6% | [9]; at 33.0 µM 25% | [9]; at 100.0 µM 14% | [10]; [17] 0% | [10]; [18] 11% | [10]; at 50.0 µM 63.9% | [11]; at 1.2 µM -1% | [11]; at 3.7 µM -5% | [11]; [17] -45% | [11]; at 11.0 µM -5% | [11]; at 33.0 µM 38% | [11]; [18] 60% | [11]; at 50.0 µM 48% | [11]; at 100.0 µM 18%
active: [4]; at 100.0 µM 78% | [6]; at 50.0 µM 78.5% | [8]; [18] 76% | [8]; at 50.0 µM 74.8%
